Literature values, collected in PubChem BioAssay AID977611.
The whole screen tested about 3,900 compounds, of which about 3,900 (100%) were called active. The limit is not given here; nearly all actives have Kd up to about 4200 µM. So high a share suggests a set chosen from earlier hits. The list shows a part of the results. Where a SMILES comes first, the peptide text is derived from it. Non-standard residues stand in square brackets, D forms with d. Square brackets hold non-standard residues; d marks the D form. Residues, ends and D or L forms follow the SMILES beside them. Peptide text beside a SMILES is read from it. [ ]: non-standard residue; d: D form. *: point of attachment. X1 = O=C(O)c1cc(NC(=S)*)ccc1-c1c2ccc(=O)cc-2oc2cc(O)ccc12; Phe(3,4-Cl2) = N[C@@H](Cc1ccc(Cl)c(Cl)c1)C(=O)O; Orn(CH(NH2)2) = NC(N)NCCC[C@H](N)C(=O)O; Ahx = NCCCCCC(=O)O

Assay: PubChem AID 977611
Settings: PDB protein-ligand complexes, literature Kd

In the case of NCc1cccc2c1OCCCO2, the Kd (protein: CATIONIC TRYPSIN, PDB entry 4ab8) is listed as 136000 nM (active).

In the case of CCOc1ccc2cccc(-n3cc(NC(N)=O)c(C(N)=O)n3)c2c1, the Kd (protein: Tyrosine-protein kinase ITK/TSK kinase domain, PDB entry 4m12) is given as 900 nM (active).

In the case of NC(=O)Nc1cn(-c2cccc3ccccc23)nc1C(N)=O, the Kd (protein: Tyrosine-protein kinase ITK/TSK kinase domain, PDB entry 4m0y) is listed as 350 nM (active).

For CCCOc1ccc2cccc(-n3cc(NC(N)=O)c(C(N)=O)n3)c2c1, the Kd (protein: Tyrosine-protein kinase ITK/TSK kinase domain, PDB entry 4m13) is listed as 200 nM (active).

In the case of COc1ccc2cccc(-n3cc(NC(N)=O)c(C(N)=O)n3)c2c1, the Kd (protein: Tyrosine-protein kinase ITK/TSK kinase domain, PDB entry 4m0z) is listed as 6400 nM (active).

In the case of CC(C)Oc1ccc2cccc(-n3cc(NC(N)=O)c(C(N)=O)n3)c2c1, the Kd (protein: Tyrosine-protein kinase ITK/TSK kinase domain, PDB entry 4m14) is given as 200 nM (active).

In the case of H-AAKKLV-OH, the Kd (protein: Coatomer subunit beta', PDB entry 4j73) is given as 27700 nM (active).

For CC(C)C[C@H](NC(=O)[C@H](C)N)C(=O)N[C@@H](CCCCN)C(=O)N[C@@H](CCCNC(N)N)C(=O)N[C@@H](CCCNC(N)N)C(=O)N[C@@H](CC(N)=O)C(=O)N[C@H](C(=O)O)C(C)C (HELM PEPTIDE1{A.L.K.[NC(N)NCCC[C@H](N[*:1])C(=O)[*:2]].[NC(N)NCCC[C@H](N[*:1])C(=O)[*:2]].N.V}$$$$V2.0), the Kd (protein: Importin-?, PDB entry 1iq1) is given as 35 nM (active).

For CC(C)C[C@H](NC(=O)[C@H](CCCCN)NC(=O)[C@H](CCCNC(N)N)NC(=O)[C@H](C)N)C(=O)N[C@@H](CC(=O)O)C(=O)O (H-A[Orn(CH(NH2)2)]KLD-OH), the Kd (protein: Coatomer subunit beta', PDB entry 4j84) is listed as 20400 nM (active).

For S=CNc1ccc2oc(C3=NCCN3)cc2c1, the Kd (protein: Chitinase A, PDB entry 3ary) is listed as 1000 nM (active) and the Kd (protein: Chitinase A, PDB entry 3arz) is listed as 1000 nM (active).

For CN(C)CCOc1ccc(-c2nc(-c3ccc4c(c3)CC/C4=N/O)c(-c3ccncc3)[nH]2)cc1, the Kd (protein: B-Raf kinase domain, PDB entry 2fb8) is given as 0.16 nM (active).

For O=S(=O)(c1ccc(O)cc1O)n1cc2ccccc2c1, the Kd (PDB entry 4mpc) is given as 711 nM (active).

In the case of O=S(=O)(c1ccc(O)cc1O)n1cc2cc(O)cc(O)c2c1, the Kd (PDB entry 4mpn) is listed as 239 nM (active).

In the case of O=C(c1ccc(O)cc1O)n1cc2ccccc2c1, the Kd (PDB entry 4mp7) is given as 1830 nM (active).

For CC(C)C[C@H](NC(=O)[C@H](C)NC(=O)[C@H](Cc1ccc(Cl)c(Cl)c1)NC(=O)[C@H](Cc1c[nH]c2ccccc12)NC(=O)[C@H](CCC(=O)O)NC(=O)[C@H](CCC(=O)O)NC(=O)[C@H](CC(C)C)NC(=O)[C@H](CC(=O)O)NC(=O)[C@H](CC(=O)O)NC(=O)[C@H](C)NC(=O)[C@@H](NC(=O)[C@H](Cc1ccccc1)NC(=O)[C@H](CC(=O)O)NC(=O)CCCCCNC(=S)Nc1ccc(-c2c3ccc(=O)cc-3oc3cc(O)ccc23)c(C(=O)O)c1)[C@@H](C)O)C(N)=O ({X1-Ahx}-DFTADDLEEW[Phe(3,4-Cl2)]AL-NH2), the Kd (protein: Replication protein A 70 kDa DNA-binding subunit, PDB entry 4nb3) is given as 22 nM (active).

For CC(C)C[C@H](NC(=O)[C@H](CCC(=O)O)NC(=O)[C@H](CO)NC(=O)[C@H](CC(=O)O)NC(=O)[C@H](CO)NC(=O)[C@H](CC(=O)O)NC(=O)[C@H](CCC(=O)O)NC(=O)[C@H](CCC(N)=O)NC(=O)[C@H](CO)NC(=O)CN)C(=O)N[C@@H](CCC(=O)O)C(=O)N[C@@H](CCC(N)=O)C(=O)N[C@@H](Cc1ccc(O)cc1)C(=O)N[C@@H](Cc1ccccc1)C(=O)N[C@H](C(=O)N[C@@H](C)C(=O)N[C@@H](CCCNC(N)N)C(=O)N[C@@H](Cc1c[nH]c2ccccc12)C(=O)O)[C@@H](C)O (H-GSQEDSDSELEQYFTA[Orn(CH(NH2)2)]W-OH), the Kd (protein: DAXX N-Terminal Helical Bundle Domain (55-144), PDB entry 2kzu) is listed as 60000 nM (active).

In the case of CSCC[C@H](NC(=O)[C@H](CC(C)C)NC(=O)[C@H](Cc1ccccc1)NC(=O)[C@H](CC(=O)O)NC(=O)[C@H](Cc1ccc(O)cc1)NC(=O)[C@H](Cc1c[nH]c2ccccc12)NC(=O)[C@@H](NC(=O)[C@@H](NC(=O)[C@H](CCCNC(N)N)NC(=O)[C@@H](N)CO)C(C)C)[C@@H](C)O)C(=O)N[C@@H](CCC(=O)O)C(=O)N[C@@H](CC(=O)O)C(=O)O (H-S[Orn(CH(NH2)2)]VTWYDFLMED-OH), the Kd (protein: Guanine nucleotide-binding protein G, PDB entry 1y3a) is listed as 3900 nM (active).
